PubChem BioAssay AID463173 (ICCB-Longwood Screening Facility, Harvard Medical School, 2010)
Screen size: about 52,000 compounds; about 1,700 (3.3%) were called active. The sample holds actives, similar compounds and a random draw of the others, so the mix is not that of the screen. Unmarked numbers belong to inactive results. Cut-off read from the data, not from the text of the source: active = survival mostly below about 52% (no sharp cut-off); inactive = mostly above about 56%.

Each molecule was assayed on Wild type (assay: S. aureus survival, RN4220 and DeltatarO strains – OD600, teichoic acid synthesis inhibitors, primary screen (AID 463173)). Conditions: S. aureus RN4220 wild type/DeltatarO growth, OD600, 18 h, hits give low values, screened at 18.75 µg/mL (by protocol).
COc1ccccc1C(=O)n1nc(-c2ccccc2)nc1NCc1ccc(Cl)cc1 showed a survival of 66%. Molecule Cc1ccc(C(=O)NCC(c2ccc3c(c2)OCO3)N2CCN(c3ccc(F)cc3)CC2)cc1 (stereo not drawn) has a survival of 68%. Molecule Cc1cc(C(=O)c2cccs2)c(N)s1 has a survival of 90%. Cc1nc(S(=O)(=O)N2CCN(c3ccccc3F)CC2)cn1C gave a survival of 121%. Work on O=S(=O)(Nc1ccc2oc3c(c2c1)CCCC3)c1cc(Cl)ccc1Cl yielded a survival of 46%. COc1ccc(-c2nc(CSCC(=O)NCc3ccccc3Cl)c(C)o2)cc1OC was tested, and the survival was 70%. In the case of COc1ccc(N2CCN(c3ncnc4c3nc3n4CCCCC3)CC2)cc1, the survival is reported as 73%. Work on CCCS(=O)(=O)NCCc1sc2nc(-c3ccc(Cl)cc3)nn2c1C yielded a survival of 81%. Cc1ccc(CSc2nc3ccncc3n2Cc2nc(-c3ccc(Cl)cc3)oc2C)cc1 was tested, and the survival was 68%. COC(=O)c1ccc(NC(=O)NC(C)c2c(-n3cccc3)sc(C)c2C)cc1 (stereo not drawn) was tested, and the survival was 89%. Cc1c(C(=O)OCC2CCCCC2)[nH]c2c1C(=O)CC(c1ccccc1Cl)C2 (stereo not drawn) gave a survival of 92%. In the case of Fc1ccc(-n2nc(-c3ccccc3)c3cnc4ccccc4c32)cc1Cl, the survival is reported as 138%. For Cc1nc(N2CCCC2)c2c(C(=O)Nc3ccc(C)c(Cl)c3)c(C)oc2n1, the survival was 130%. In the case of CCOC(=O)c1cnc2c(ccc3ccccc32)c1Nc1ccc(OC)cc1OC, the survival is reported as 6% (active). CC(=O)N1CCCC1c1nc2ccccc2n1Cc1cccc(C)c1 (stereo not drawn) showed a survival of 85%. With CCCC(=O)Nc1cccc(-c2cn3c(C)csc3n2)c1 the survival was -6% (active). With Cc1ccccc1C(=O)NC1CCN(CC(=O)NC2CCCCC2)CC1 the survival was 98%. In the case of Cc1ccc2sc(N3CCN(C(=O)C4COc5ccccc5O4)CC3)nc2c1C (stereo not drawn), the survival is reported as 148%. Molecule COc1ccc(-c2cc(-c3ccccc3)c(C#N)c(SCC(O)CS(=O)(=O)Cc3ccc(Cl)cc3)n2)cc1 (stereo not drawn) has a survival of 141%. Work on OC1N(CN2CCN(c3ccccc3F)CC2)c2ccccc2C12OCCCO2 (stereo not drawn) yielded a survival of 104%. CCn1c(CN2CCCCC2)nc2cc(NC(=O)COc3ccc([N+](=O)[O-])cc3)ccc21 was tested, and the survival was 79%. For Cc1nc(N2CCCC2)c2c(C(=O)Nc3cccc(Cl)c3)c(C)oc2n1, the survival was -3% (active). Cc1ccc(-c2nc(CCNC(=O)C(=O)Nc3ccc(C)cc3C)cs2)cc1 showed a survival of 53%. With COc1ccc2ncc3c(-c4ccccc4)nn(-c4ccc(C)c(C)c4)c3c2c1 the survival was 0% (active). Work on CCOc1ccc(NC(=O)c2cc3c(C)nn(-c4ccccc4)c3s2)cc1 yielded a survival of 78%. In the case of COc1ccc(OCCCn2c(C)nc3cc(C)c(C)cc32)cc1, the survival is reported as 67%. CCOC(=O)c1noc2ncnc(NCc3ccccc3OC)c12 showed a survival of 72%. With CC1CCCN(S(=O)(=O)c2ccc(N)cc2)C1 (stereo not drawn) the survival was 109%. In the case of CCN(CC)C(=O)c1c(NC(=O)c2ccccc2F)sc2c1CCC(C(C)(C)C)C2 (stereo not drawn), the survival is reported as -3% (active). CCOC(=O)c1cc(S(=O)(=O)N2CCN(c3ccccc3OC)CC2)[nH]n1 showed a survival of 124%. With CCCc1ccc(OCc2ccc(C(=O)Nc3ccccc3C(=O)OC)o2)cc1 the survival was 3% (active). With CCOC(=O)c1c(NC(=O)c2ccccc2C)sc2c1CCCC2 the survival was -8% (active). Work on Cc1cc(C)c(NC(=O)CSc2nc3ccccc3nc2N2CCCCC2)c(C)c1 yielded a survival of 38%. Molecule O=S(=O)(c1ccccc1)n1nc(-c2ccccc2)nc1NCc1ccc(Cl)cc1 has a survival of 73%. In the case of Cc1cccc(NC(=O)COC(=O)CCCC2=NS(=O)(=O)c3ccccc3N2)c1, the survival is reported as -4% (active). O=C(Cn1cc(S(=O)(=O)Cc2ccccc2Cl)c2ccccc21)NCCc1ccccc1 gave a survival of 65%. NC(=O)c1cc2n(n1)C(C(F)(F)F)CC(c1ccc(Cl)cc1)N2 (stereo not drawn) showed a survival of 116%. Molecule Cc1cc2nc3c(=O)n(C)c(=O)n(C)c3nc2cc1N=CN(C)C has a survival of 77%. CCN(C(=O)c1cn(-c2ccc(OC)cc2)c(=O)c2ccccc12)c1cccc(Cl)c1 gave a survival of 119%. Oc1ccc(Nc2nc3ccccc3n3cnnc23)cc1 showed a survival of 78%. CC(C)(C)C1CCc2c(sc(NC(=O)c3cccc(Cl)c3)c2C(N)=O)C1 (stereo not drawn) was tested, and the survival was 75%. In the case of O=C(NCC1(c2ccccc2)CCCC1)C(=O)Nc1cccc(Br)c1, the survival is reported as 96%. COC(=O)C1CCN(S(=O)(=O)c2cc3c4c(c2)C(C)C(=O)N4CCC3)CC1 (stereo not drawn) was tested, and the survival was 125%.
